The values below come from PubChem BioAssay AID686979 (National Center for Advancing Translational Sciences (NCATS), 2013).

Out of some 420,000 compounds screened, about 50,000 (12%) were called active. Not shown: some 26% with an inconclusive outcome. The list comes from a sample in which actives are over-represented; it also holds similar structures and randomly drawn compounds. A number with no mark means an inactive call. Calls come from the whole dose curve; as a rule, active = well fitted inhibition curve with a large enough effect; inconclusive = small, poorly fitted or top-dose-only effect; inactive = flat fitted curve, though single readings scatter.
% is set by controls: 0 for no effect and ±100 for the full control effect; potency is the fitted concentration of half-maximal effect.

This assay is described as follows: qHTS for Inhibitors of human tyrosyl-DNA phosphodiesterase 1 (TDP1): qHTS in cells in presence of CPT. Note: nearly all actives have a fitted effect of over 55% in size. As to conditions: chicken DT40 Tdp1-/-;hTDP1 cells + 20 nM CPT, ATP luminescence, 48 h; series mostly up to 46.2 µM; activity change, negative = growth inhibition: at the top concentration. Put shortly:
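Chicken DT40 Tdp1-/- cells stably complemented with human TDP1 were seeded at 400 cells/well in medium containing 20 nM camptothecin, exposed to pin-transferred compounds, and grown at 37 °C for at least 48 hr. Viability was read as ATP luminescence.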
With `Cc1ccc2c(c1)nnc1nnc(SCC(=O)O)n12`, the “activity change, negative = growth inhibition” value is -2.45%.

With `CCCOCC(O)CC(CC)C(=O)NNC(=S)Nc1ccccc1` (configuration not stated), the “activity change, negative = growth inhibition” value was 0.982%.

Regarding `Cc1ccc2nc(C)cc(N/N=C/c3ccc(F)cc3)c2c1`, the “activity change, negative = growth inhibition” value is -0.865%. In the case of `Cc1[nH]nc(SCC(=O)NCC(C)C)c1[N+](=O)[O-]`, the “activity change, negative = growth inhibition” value was 2.73%. Take `COc1ccc(CNC(=O)CN(c2ccc(OC)c(Cl)c2)S(=O)(=O)c2ccc(C)cc2)cc1`: the Potency is 25.9 µM (active). As for `O=C(CN1C2=NCCN2c2ccccc21)c1cccs1`, the “activity change, negative = growth inhibition” value was -13.6%. As to `CCN1CCN(C(=O)CSc2ccc(C)cc2)CC1`, the “activity change, negative = growth inhibition” value was 12.1%. In the case of `Cc1ccc(NC(=O)C(=O)NCC(c2cccnc2)N2CCOCC2)cc1` (configuration not stated), the “activity change, negative = growth inhibition” value is -12.9%.

For `Cc1cccc(OCCC(=O)OCc2csc(CC(=O)Nc3ccccc3C)n2)c1`, the “activity change, negative = growth inhibition” value is -16.9%.

Take `COCCCNC(=O)CCc1nc2cccnc2n1Cc1ccc(OC)cc1`: the “activity change, negative = growth inhibition” value was -3.73%. The same measure, in the same setting: to `O=C(COC(=O)c1ccncc1)Nc1ccc2c(c1)OCO2` belongs 2.53%. Regarding `Cc1ccc(NC(=O)CN2CCc3ccccc3C2)cc1`, the “activity change, negative = growth inhibition” value is -11.7%. As to `COc1cc(CNCc2ccc(OC)c3ccccc23)cc(OC)c1OC`, the Potency is 9.2 µM (active).

For the molecule `CCCc1nnc(SCC(=O)Nc2ccc(C(=O)OCC)cc2)o1`, the Potency was 23.1 µM (active).

As to `C[C@H]1CN([C@@H](C)CO)C(=O)CCCn2cc(nn2)CO[C@@H]1CN(C)S(=O)(=O)c1ccccc1C#N`, the “activity change, negative = growth inhibition” value is 0.957%. Consider `COc1ccccc1-c1cc(C(F)(F)F)nc(S(=O)(=O)CCCC(=O)Nc2ccc(F)cc2F)n1`, for which the Potency was 5.17 µM (active). As for `Cc1cc(Oc2ccccc2)nc(N2CCOCC2)n1`, the “activity change, negative = growth inhibition” value was -11.7%. For `CCN1C(=O)N[C@@H](c2ccccc2)[C@H](C(C)=O)[C@H]1C`, the “activity change, negative = growth inhibition” value is -20%. On to `COc1ccc(CNC(=O)C(C)n2nc(C)c3c(C)n(-c4ccccc4)nc3c2=O)c(OC)c1` (configuration not stated), for which the Potency is 16.4 µM (active). For `CC1CCN(C2=NC(=O)/C(=C/c3cn[nH]c3-c3ccccc3)S2)CC1`, the “activity change, negative = growth inhibition” value was -28.9%. For `O=C(Nc1ccn(Cc2ccccc2)n1)c1n[nH]c([N+](=O)[O-])c1Cl`, the “activity change, negative = growth inhibition” value is 1.99%. With `Cc1ccc(CSCC(=O)N(C)CC(=O)Nc2ccc(C)cc2)cc1`, the “activity change, negative = growth inhibition” value is -19.8%. With `O=C1N[C@H](Cc2c[nH]c3ccccc23)COC(=O)[C@H](Cc2ccc(F)cc2)C/C=C\C[C@H]1CC(=O)N(CCO)Cc1ccccc1`, the Potency is 23.1 µM (active). Take `CC(=O)c1cnc(SCCN2C(=O)c3ccccc3C2=O)nc1C`: the “activity change, negative = growth inhibition” value is -0.72%. Take `Cc1ccccc1Nc1nc(N)nc(CSc2nnc3ccccn23)n1`: the “activity change, negative = growth inhibition” value is 0.37%.

Regarding `COc1cccc(-c2ccc(C#N)c(SCC(=O)NCCc3ccc(Cl)cc3)n2)c1`, the “activity change, negative = growth inhibition” value was -4.8%.

On to `CC(C)CN1C(=O)CN(S(C)(=O)=O)CC1(C)C(=O)NCc1ccccc1` (configuration not stated), for which the “activity change, negative = growth inhibition” value was -2.61%. On to `O=C(/C=C/c1ccc2c(c1)OCO2)NCc1ccc(F)cc1`, for which the “activity change, negative = growth inhibition” value was -20.8%. Turning to `O=C(CCSc1ccccc1)N1CCN(c2ccccc2F)CC1`, the “activity change, negative = growth inhibition” value is -4.21%. On the same count and under the same terms, then `COc1ccc(N(Cc2cc3cc(OC)ccc3[nH]c2=O)S(C)(=O)=O)cc1`, with -13.5%. `O=C1C=C(c2ccccc2)CCC1`: the “activity change, negative = growth inhibition” value is -1.66%. Regarding `COc1cc(NC(=O)Cn2nc(-c3ccc(C)c(C)c3)ccc2=O)cc(OC)c1`, the Potency was 20.6 µM (active). With `CN(c1ccccc1)S(=O)(=O)c1ccc(Cl)c(C(=O)OCC(N)=O)c1`, the “activity change, negative = growth inhibition” value is 0.976%. Take `CC(=O)Nc1cccc(C(=O)OCN2C(=O)c3ccccc3C2=O)c1`: the “activity change, negative = growth inhibition” value was 0.81%. On the same count and under the same terms, to `CC(=O)c1cc(CN2CCC(n3nccc3NC(=O)c3ccccc3Cl)CC2)cs1` belongs 4.13%; to `O[C@H]1CN(Cc2cccs2)[C@@H](c2ccc(Cl)cc2)C[C@@H]1n1cc(C2CC2)nn1`, -3.89%. Same read-out and setting: then `Cc1c(Br)c([N+](=O)[O-])nn1C(C)C(=O)Nc1nccs1` (configuration not stated), with -29.9%.

Take `Cc1nc2ccccc2n1CC(O)c1ccccc1` (configuration not stated): the “activity change, negative = growth inhibition” value is 6.8%. For `CC1(C)Cc2nc3sc4c(SCC(=O)NC(c5ccccc5)c5ccccc5)ncnc4c3cc2CO1`, the Potency is 8.2 µM (active).

For the molecule `CC(OC(=O)CNC(=O)c1ccc(Cl)c([N+](=O)[O-])c1)C(=O)NCc1ccco1` (configuration not stated), the “activity change, negative = growth inhibition” value is 9.09%.

Take `CCCc1nn2c(=O)cc(COC(=O)c3ccc(NC(=O)COc4ccc(F)cc4)cc3)nc2s1`: the “activity change, negative = growth inhibition” value was -14.8%. In the case of `CCOC(=O)c1cccc(NC(=O)c2ccc(F)cc2F)c1`, the “activity change, negative = growth inhibition” value is -29.8%. Regarding `COCCn1c(C)cc(C(=O)CN2c3cccc4cccc(c34)S2(=O)=O)c1C`, the “activity change, negative = growth inhibition” value was 9.37%. For the molecule `CC(CN1CCOCC1)OC(=O)c1ccc(Cl)cc1Cl` (configuration not stated), the “activity change, negative = growth inhibition” value is 5.64%. Turning to `CC(C)CNC(=O)CC(c1ccccc1)c1c(O)ccc2ccccc12` (configuration not stated), the “activity change, negative = growth inhibition” value is -19%. For the molecule `COc1cc(C(CC(=O)NCCC(C)C)N2Cc3ccccc3C2=O)cc(OC)c1OC` (configuration not stated), the “activity change, negative = growth inhibition” value is -7.29%. On to `O=C(NC1CC1)C1=C[C@H](c2coc3ccccc3c2=O)C[C@H](OCCCCO)O1`, for which the “activity change, negative = growth inhibition” value is -8.12%. With `COc1ccc(C2NC(=S)NC3=C2CCc2ccccc23)cc1OC` (configuration not stated), the “activity change, negative = growth inhibition” value is -8.49%. For the molecule `O=C(NCCC1=CCCCC1)c1ccc(-n2cncn2)cc1`, the “activity change, negative = growth inhibition” value was 3.69%. On the same count and under the same terms, then `CC(=NNC(N)=O)C1CC2CCC1CC2` (configuration not stated), with 1.34%; and `O=C(CSCc1ccccc1)N1CCc2ccccc21`, with -9.01%.

With `Cc1cccc(C)c1NC(=O)CN1C(=O)C(C)Oc2ccccc21` (configuration not stated), the “activity change, negative = growth inhibition” value was 5.54%.
